Screening data from PubChem.
PTHR1 ag – PTHR1 (human) receptor agonism; Q03431; HEK293 GP2 PTHR1 cells, GloSensor cAMP luminescence, 1 h; Potency, µM (series often up to 115 µM), for inactives: top-dose activation, usual class: activators; hit rate 0.075% among 410,000; note: potency is the fitted concentration of half-maximal effect; nearly all actives have a fitted effect of over 55% in size
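HEK-293-derived GP2 cells expressing PTHR1 and a GloSensor cAMP reporter, 3,000/well, plated overnight, given luciferin plus IBMX (each 0.5 mM as added) for 1 h at 37 °C, then compound for 1 h at 37 °C. Luminescence was read after 15 min at room temperature.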
GLP-1R inv ag – GLP-1 receptor (human) inverse agonism. P43220. HEK293 GLP-1R CRE-luciferase, luminescence, 24 h; GLP-1R form is constitutively active. Potency, µM (highest dose often 38.3 µM), inactives show at the top dose activity change, negative = inhibition, usual class: inhibitors. hit rate 1.6% among 410,000; note: potency is the fitted concentration of half-maximal effect; % is set by controls: 0 for no effect and ±100 for the full control effect; nearly all actives have a fitted effect of over 55% in size
Target sequence (P43220 whole entry, looked up): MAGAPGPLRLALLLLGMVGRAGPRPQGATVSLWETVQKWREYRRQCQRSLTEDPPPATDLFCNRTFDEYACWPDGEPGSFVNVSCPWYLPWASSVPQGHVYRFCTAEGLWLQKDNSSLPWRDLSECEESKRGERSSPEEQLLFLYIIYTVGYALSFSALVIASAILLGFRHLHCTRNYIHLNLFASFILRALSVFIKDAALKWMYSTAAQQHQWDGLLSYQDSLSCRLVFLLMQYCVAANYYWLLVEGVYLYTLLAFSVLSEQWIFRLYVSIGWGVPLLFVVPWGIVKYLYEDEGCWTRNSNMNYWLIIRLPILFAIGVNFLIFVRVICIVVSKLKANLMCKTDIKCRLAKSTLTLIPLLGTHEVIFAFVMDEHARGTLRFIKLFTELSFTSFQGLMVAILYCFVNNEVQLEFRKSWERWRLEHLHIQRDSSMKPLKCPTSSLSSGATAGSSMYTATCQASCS
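Readout was luciferase luminescence, measured 12 min after detection reagent at room temperature. Beforehand, GLP-1R reporter HEK293 cells had sat 12 h, then received compounds for 24 hr at 37 deg C.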
TSHR antag – antagonists of human thyroid stimulating hormone receptor; P16473; TSHR-expressing cells, TSH-stimulated cAMP HTRF, 2 h; stronger effect = lower value; activity change, negative = inhibition, % at 11.5 µM; hit rate 0.2% among 330,000; AID 504810;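 active = activity change below a set negative limit, meaning inhibition stronger than a set level, cut at about -70% in these data; inconclusive = activity change between two set negative limits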; note: % is set by controls: 0 for no effect and ±100 for the full control effect
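Competitive HTRF cAMP read-out (cryptate anti-cAMP antibody, cAMP-d2; 30 min, room temperature) in freshly harvested TSHR cells. Compounds added before TSH at EC80 (4nM final), followed by 2 hours' incubation at 37 deg C.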
GLP-1R agonist – agonists of human GLP-1 receptor | Potency, µM (top dose mostly 45.6 µM), inactives show at the highest dose activation, most hits filed as activators | hit rate 0.007% among 380,000 | HEK293 GLP-1R CRE-luciferase, luminescence, 4-6 h; cells express a hypersensitive GLP-1R form | AID 624172; note: potency is the fitted concentration of half-maximal effect; % of control where 0% means no effect
HEK293 tox – cytotoxicity in counter-screen for GLP-1R inverse agonists | AID 624418 | hit rate 0.13% among 410,000 | Potency, µM (highest dose often 38.3 µM), for inactives: top-dose activity change, negative = inhibition, actives largely listed as inhibitors | HEK293 cAMP-luciferase reporter cells, luminescence, 24 h;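 note: loss of luciferase light is scored as toxicity; potency is the fitted concentration of half-maximal effect; % is set by controls: 0 for no effect and ±100 for the full control effect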
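Seeding density was 200 cells/uL; after overnight-length (12 h) culture, 23 nL compounds went on for 24 h at 37 °C. Readout used a luciferase detection reagent, luminescence taken after 12 min at room temperature.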
Numbers without * were called inactive; i = inactive; ? = inconclusive; · = no result given; [ ] = dose if it differs, or a comment. In the library only some 1.8% were active in any assay of this set; here they are far more common. Unless noted, calls come from the whole dose curve; as a rule, active = well fitted curve in the direction sought with a large enough effect; inconclusive = small, poorly fitted or top-dose-only effect, or another doubt; inactive = no such curve, though single readings can be large; an effect the other way counts as inactive or inconclusive.

SMILES	PTHR1 ag	GLP-1R inv ag	TSHR antag	GLP-1R agonist	HEK293 tox
Cc1ccc2ccc(C(Nc3ccccc3)c3ccccc3)c(O)c2n1 (centres undefined)	-75%	6.3µM*	·	·	6%
Cc1cccc(C)c1OCC(=O)OC/C(O)=C(\C#N)c1nc2ccccc2[nH]1	-23%	?	3	-29%	?
CC(C)(C)c1cc(OC(=O)C2CCCC2)ccc1O	i	7%	1	-9%	2%
Cc1ccc(NC2=C/C(=N\S(=O)(=O)c3cccs3)c3ccccc3C2=O)c(C)c1	-68%	?	-36	-9%	?
COC(=O)c1cccc(Nc2c3c(nc4ccccc24)CCC3)c1	-31%	7.9µM*	-1	14%	?
CC(=O)n1cc(N(C(=O)CCl)c2ccc(Cl)cc2)c2ccccc21	-32%	11µM*	-16	-8%	?
O=C(O)c1cccc(N(CCO)CCO)c1	-58%	0%	1	5%	-5%
CC(C)CNC(=S)N1CCC(Cc2ccccc2)CC1	-9%	3.2µM*	-16	0%	?
O=C(Nc1ccc(F)cc1F)Nc1csc2ccccc12	-21%	10µM*	-27	-18%	3%
Cc1ccc(NC(=O)NCC2CCN(Cc3cccc(Cl)c3)CC2)c(Cl)c1	i	?	6	1%	-4%
COc1ccc(C2=NC(C)(C)N(CC(=O)Nc3ccc(F)c(F)c3)C2=O)cc1	-18%	-25%	·	·	-1%
OCCNc1nc(Nc2ccc(Br)cc2)nc2ccccc12	-8%	2µM*	-10	-1%	5%
CCOc1ccc(CNC(=O)CCS(=O)(=O)c2cc3c4c(c2)CCN4C(=O)CC3)cc1	i	-9%	·	·	0%
Cc1ccc(C)c(OCCC(=O)NCCc2ccc(Cl)cc2)c1	-88%	10µM*	-2	16%	-6%
Cn1c(=O)c(NC2CCCCC2)c2c3c(cccc31)C(=O)c1ccccc1-2	i	10µM*	-1	-2%	i
Cc1cc(C)cc(OCC(=O)NC2CCCc3ccccc32)c1 (centres undefined)	-17%	?	39	10%	16%
Cc1c(Cl)cccc1NC(=S)N=Nc1c(O)n(CN2CCOCC2)c2ccccc12	-23%	?	-1	8%	1.4µM*
CCCN(Cc1cccs1)C(=O)Nc1cc(Cl)c(OC)cc1OC	i	-32%	·	·	1%
Cc1ccsc1C(=O)N(c1nc2ccccc2s1)c1c(C)cccc1C	i	7.9µM*	-14	-7%	0%
Cc1cc(O)c(-c2cc(C(=O)Nc3ccc(S(=O)(=O)N4CCOCC4)cc3)[nH]n2)cc1C	?	-26%	-6	-19%	-54%
CO/N=C(/C(=O)N[C@@H]1C(=O)N2C(C(=O)O)=C(CSC(=O)c3ccco3)CSC12)c1csc(N)n1 (some centres undefined)	·	·	·	2%	·
Cc1noc2ncnc(NCc3ccc(Cl)cc3)c12	-82%	?	·	·	-6%
COc1cccc(CN(C)C(=O)c2ccccc2Sc2ccccc2C#N)c1OC	-13%	8.9µM*	-3	12%	-11%
O=C(CN1C(=O)NC2(CCOc3ccccc32)C1=O)Nc1cccc(Cl)c1 (centres undefined)	i	10µM*	-2	2%	5%
C=CCN(Cc1cc(OC)ccc1OC)C(=O)c1cc2ccc(OC)cc2[nH]1	-19%	11µM*	21	11%	-4%
CN1C[C@H]2c3ccccc3Oc3ccc(Cl)cc3[C@@H]2C1	·	·	·	13%	·
CCCCCCOC(=O)c1cccnc1	·	·	·	1%	·
CCCN(CC(=O)Nc1ccccc1C)C(=O)CCCOc1ccc(Br)cc1	-23%	8.9µM*	-17	1%	2%
CC(C)(C)OC(=O)[C@H](Cc1ccccc1)NC(=O)c1nc[nH]c1C(=O)N1CCN(C(=O)OC(C)(C)C)CC1	i	4.5µM*	-11	-3%	-8%
